# Experimental data as given in paper PMC4336329 (PLoS ONE, 2015).
# About 14,000 (4.5%) of roughly 310,000 compounds showed an effect of 50% or more. The effect is printed as a negative number. This excerpt belongs to a sample that is enriched for strong results.
# Biological target: human ether-à-go-go-related gene (hERG) potassium channel (human, UniProt Q12809)
# Experiment: primary screen, population patch clamp on CHO cells stably expressing hERG; higher = less effect of the substance
# 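Also: peak tail current of the secondary pulse compared with the same well before compound.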
# Sequence of human ether-à-go-go-related gene (hERG) potassium channel (Q12809 whole entry, looked up): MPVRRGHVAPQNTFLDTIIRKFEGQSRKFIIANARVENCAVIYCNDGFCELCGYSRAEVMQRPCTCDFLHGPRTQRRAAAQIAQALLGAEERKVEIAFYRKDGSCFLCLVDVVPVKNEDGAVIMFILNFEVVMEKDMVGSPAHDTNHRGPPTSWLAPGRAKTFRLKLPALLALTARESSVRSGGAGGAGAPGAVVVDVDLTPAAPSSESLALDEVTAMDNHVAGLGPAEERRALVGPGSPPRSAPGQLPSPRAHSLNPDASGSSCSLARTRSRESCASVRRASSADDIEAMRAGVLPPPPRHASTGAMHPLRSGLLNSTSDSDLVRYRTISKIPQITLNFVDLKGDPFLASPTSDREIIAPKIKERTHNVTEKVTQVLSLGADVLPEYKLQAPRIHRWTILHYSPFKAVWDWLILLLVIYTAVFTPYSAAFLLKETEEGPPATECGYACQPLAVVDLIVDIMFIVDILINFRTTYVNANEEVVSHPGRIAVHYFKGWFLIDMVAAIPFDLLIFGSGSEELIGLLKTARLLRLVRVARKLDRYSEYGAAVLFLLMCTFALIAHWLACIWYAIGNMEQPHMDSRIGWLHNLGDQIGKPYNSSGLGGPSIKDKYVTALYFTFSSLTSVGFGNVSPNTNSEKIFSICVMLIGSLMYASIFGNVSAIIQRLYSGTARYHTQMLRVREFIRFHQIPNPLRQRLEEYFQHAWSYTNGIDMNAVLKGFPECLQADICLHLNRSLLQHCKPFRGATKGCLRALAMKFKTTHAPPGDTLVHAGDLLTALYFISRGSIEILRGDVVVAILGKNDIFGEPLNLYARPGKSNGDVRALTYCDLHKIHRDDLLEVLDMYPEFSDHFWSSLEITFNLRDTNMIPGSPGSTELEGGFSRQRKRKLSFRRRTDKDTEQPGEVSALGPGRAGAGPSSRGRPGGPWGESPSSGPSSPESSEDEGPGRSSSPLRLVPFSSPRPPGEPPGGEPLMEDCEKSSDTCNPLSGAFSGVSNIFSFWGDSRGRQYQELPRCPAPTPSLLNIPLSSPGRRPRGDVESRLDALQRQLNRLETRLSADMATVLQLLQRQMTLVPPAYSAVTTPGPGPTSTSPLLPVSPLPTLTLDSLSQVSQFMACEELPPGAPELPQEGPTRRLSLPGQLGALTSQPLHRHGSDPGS
row,SMILES,"hERG current change (%, negative = inhibition) at 10uM"
1,N#Cc1ccc(NC(=O)COC(=O)CCNS(=O)(=O)c2ccccc2)cc1,-34.4%
2,COc1ccc(/C=C/C(=O)NCCOc2ccc(C)cc2)cc1,6.3%
3,Cc1ccc(C(=O)NNC(=O)c2cccc(S(=O)(=O)N3CCN(c4ccccc4)CC3)c2)cc1,-25.4%
4,C(=C\c1ccccc1)/CSc1nnc(-c2cnccn2)n1Cc1ccco1,-73.4%
5,O=S1(=O)NC(=NCc2ccco2)c2ccccc21,2.66%
6,COc1ccccc1Nc1nc(N)nc(CCl)n1,3.4%
7,COC(=O)[C@@H]1Cc2c([nH]c3ccccc23)C(C)(C)N1C(=O)CCl,3.24%
8,CN(C)c1ccc(Nc2ncnc3ccc(Br)cc23)cc1,20.4%
9,O=C(CSC1=NCCS1)Nc1ccc(S(=O)(=O)NC2CCCCC2)cc1,-8.65%
10,CC(NC(=O)CCNC(=O)c1ccc(Br)cc1)c1ccc(-n2ccnc2)cc1 (centres unmarked),-66.5%
11,COc1ccc(OC)c(NC(=O)N2CCCC(C(=O)c3ccccc3OC)C2)c1 (centres unmarked),5.87%
12,COc1ccc(-n2c(C)c(C)c3c(NCCCN(C)C)ncnc32)cc1,-53.1%
13,CCn1c(-c2cccnc2)n[nH]c1=S,0.542%
14,CCOc1ccc(C(=O)NCC(=O)OCc2cc([N+](=O)[O-])cc3c2OCOC3)cc1OCC,-12%
15,O=C(NCc1ccco1)c1ccc(OCC2CCCO2)cc1 (centres unmarked),-23.2%
16,Nn1c(COc2ccccc2F)nnc1SCC(=O)NC1CCS(=O)(=O)C1 (centres unmarked),-7.72%
17,Cc1c(C)c2cc3c(C)coc3cc2oc1=O,10.5%
18,O=C(COc1ccccc1[N+](=O)[O-])Nc1ccccc1N1CCCC1,-29.1%
19,CCN(CC)CCNC(=O)c1ccc(NC(=O)Cc2ccccc2F)cc1,-6.75%
20,O=C(NCc1ccccc1)c1ccc2nc(N3CCOCC3)sc2c1,-5.89%
21,O=C1C=C(c2ccccc2)C[C@H](c2cccs2)[C@H]1n1cnc([N+](=O)[O-])c1,-18.8%
22,OCc1nnc2c3ccccc3c(-c3ccccc3)nn12,-4.77%

row,SMILES,"hERG current change (%, negative = inhibition) at 10uM"
1,Nc1nc(Sc2ncccc2[N+](=O)[O-])n[nH]1,3.27%
2,CCCNC(=O)C1(CC2CC(c3ccccc3)=NO2)CCN(C(=O)c2ccccc2)CC1 (centres unmarked),-68.9%
3,CCOC(=O)C1=C(C)NC(C)=C(C(=O)OCC)C1C(=O)OCC(=O)N1CCc2ccccc21,-1.82%
4,CN=C1c2cc3cc(OC)ccc3n2CCN1C.Cl,-53%
5,C[C@H](NC(=O)N1CCn2c1nc1ccccc12)C(=O)NCc1ccco1,-10.6%
6,Cc1ccc(OCC(=O)N2CCN(c3ccc([N+](=O)[O-])c(N4CCOCC4)c3)CC2)cc1,-71.4%
7,CC(CN1CCCCC1)NC(=O)c1cc(-c2ccccn2)nc2ccc(Cl)cc12 (centres unmarked),-21.8%
8,CCN(Cc1ccccc1)C(=O)CSc1n[nH]c(N)n1,33.6%
9,Cc1ccccc1-c1nc(CN2CCC(C(=O)NC3CC3)CC2)c(C)o1,-33%
10,CN1C(C(=O)NCc2ccc(OC(F)(F)F)cc2)CC2Cn3c(nc4cc(Cl)c(Cl)cc43)C21 (centres unmarked),-77.9%
11,COc1ccc(NC(=O)NCCN2CCc3ccccc3C2)cc1,-34.6%
12,COc1ccc(N2CCN(C(=O)CN=C3NS(=O)(=O)C(c4ccc(C)cc4)=C3C)CC2)cc1,-5.05%
13,CCN1CCCC1CN(Cc1cc2cc(C)cc(C)c2[nH]c1=O)C(=O)Nc1ccccc1OC (centres unmarked),-61.4%
14,CCOC(=O)CNC(=O)N1CCCC(C(=O)c2cc(C)c(OC)c(C)c2)C1 (centres unmarked),9.16%
15,CCCOc1ccccc1-c1nc2n[nH]nc2c(=O)[nH]1,-56.3%
16,N#C/C(=C\c1cccnc1)c1ccc(Br)cc1,-5.44%
17,CCCN(CC(=O)Nc1ccc(Cl)cc1Cl)C(=O)CC(NC(C)=O)c1ccccc1 (centres unmarked),0.715%
18,O=C(Cc1ccccc1)NC1CCN(C(=O)c2ccc([N+](=O)[O-])cc2)CC1,-47.7%
19,COc1ccc(C(=O)N=C2SC3CS(=O)(=O)CC3N2c2ccccc2)cc1OC (centres unmarked),11%
20,Cc1cc(Br)ccc1NC(=O)CNC(=O)Cc1ccc(S(=O)(=O)N2CCOCC2)s1,-33.8%
21,Cc1cccc(NC(=O)CN2C(=O)c3ccccc3C2=O)c1C,0.742%
22,CC(Oc1ccccc1F)c1nnc(SCC(=O)NCc2ccc3c(c2)OCO3)o1 (centres unmarked),-32.1%
